Shown is part of a subset that was picked to be rich in hits.
Algae TAG accum – increases triacylglycerol in Chlamydomonas reinhardtii; AID 1159537; Chlamydomonas reinhardtii TAG, Nile Red fluorescence, 72 h; calls only at 10 µM (by protocol); actives 0.84% (n = 44,000); call rule not given here;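 also: hits raise Nile Red signal meaning more stored TAG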
Numbers without * were called inactive; i = inactive; + = active, no number.

SMILES | Algae TAG accum
Oc1ccc(CN2CCN(Cc3ccccc3)CC2)cc1 | +
Cc1cccc(N2CCN(Cc3ccc(Cl)cc3)CC2)c1C | i
CC(=O)c1ccc(N2CCN(Cc3cccc(F)c3)CC2)cc1 | i
CC(=O)C1=C(C)OC(N)=C(C#N)C12C(=O)Nc1ccccc12 (stereo unspecified) | i
Cc1ccc(C(C)C)c(OC(=O)N(C)C)c1CN(C)C | i
c1ccc2c(CN3CCCCCCC3)c[nH]c2c1 | i
COc1ccccc1N1CCN(Cc2ccc(F)cc2)CC1 | +
Cc1cccc(N2CCN(CCc3ccccc3)CC2)c1C | i
c1ccc(CN2CCN(C3CCCCC3)CC2)cc1 | +
CCOc1ccc(CN2CCN(c3ccc(F)cc3)CC2)cc1 | +
COc1cc(CN2CCN(c3cccc(Cl)c3)CC2)cc(I)c1O | i
Cc1ccccc1CN1CCN(c2ccccc2F)CC1 | i
Cc1cccc(N2CCN(Cc3ccccc3)CC2)c1C | i
COc1ccccc1N1CCN(Cc2ccc(Cl)cc2)CC1 | +
Clc1cccc(CN2CCN(Cc3ccc4c(c3)OCO4)CC2)c1 | i
COc1ccccc1N1CCN(Cc2ccc(Cl)c(Cl)c2)CC1 | i
O=[N+]([O-])c1ccc(N2CCN(Cc3cccc(Cl)c3)CC2)cc1 | i
Fc1ccc(N2CCN(Cc3cc(F)ccc3F)CC2)cc1 | i
COCC(C)NC1CCSC1 (stereo unspecified) | i
COc1ccccc1N1CCN(Cc2ccc(C(C)C)cc2)CC1 | i
CN1CCN(Cc2cccc([N+](=O)[O-])c2)CC1 | i
COc1ccc(CN2CCN(c3ccccc3)CC2)cc1O | i
Nc1ccc(Br)cc1C(=O)c1ccccc1F | i
Cc1ccc(CN2CCN(C)CC2)cc1 | i
CN(C)c1ccc(CN2CCN(Cc3ccccc3)CC2)cc1 | i
SMILES | Algae TAG accum
CC(=O)Nc1cc(N2CCN(C)CC2)ccc1[N+](=O)[O-] | i
Cc1ccccc1N1CCN(Cc2ccc([N+](=O)[O-])cc2)CC1 | +
Cc1cccc(N2CCN(Cc3ccc([N+](=O)[O-])cc3)CC2)c1C | +
COc1ccccc1N1CCN(Cc2ccccc2)CC1 | i
CN1CCN(c2ccc([N+](=O)[O-])c(N3CCCCC3)c2)CC1 | +
COc1ccc(CNCCc2cccc(F)c2)cc1OC | i
CN1CCC(N2CCCCCCC2)CC1 | i
COc1ccccc1N1CCN(Cc2ccc(Br)cc2)CC1 | i
COc1ccc(CCN(C)Cc2ccc([N+](=O)[O-])cc2)cc1OC | +
CCCCOc1ccc(CN2CCN(CC)CC2)cc1 | i
O=[N+]([O-])c1ccc(N2CCCC(O)C2)c2ncccc12 (stereo unspecified) | i
Clc1ccc(CN2CCN(c3ccccc3)CC2)cc1Cl | i
COc1ccccc1N1CCN(Cc2ccc(O)cc2)CC1 | +
CCc1ccc(CN2CCN(c3ccccc3C)CC2)cc1 | +
COc1ccccc1N1CCN(Cc2ccc(F)c(Br)c2)CC1 | i
COc1ccc(CCN(C)Cc2cccc([N+](=O)[O-])c2)cc1OC | i
O=[N+]([O-])c1ccc(N2CCN(Cc3cccc(F)c3)CC2)cc1 | i
CCOc1ccc(CN2CCN(c3ccccc3C)CC2)cc1 | +
COc1ccc(O)c(CN2CCN(Cc3ccc(Cl)cc3)CC2)c1 | i
OCCN1CCN(Cc2ccc(Cl)cc2)CC1 | i
C1CCCC(NCC2CCCO2)CC1 (stereo unspecified) | i
COc1cc(CN2CCN(c3ccc(F)cc3)CC2)cc(Br)c1O | i
Cc1cc(C)c(NC(=O)C(Cl)(Cl)Cl)c(C)c1 | i
Cc1ccccc1N1CCN(Cc2ccc(Br)cc2)CC1 | i
Cc1ccc2c(c1)C(Cc1nc3ccccc3c(=O)n1-c1ccccc1)C(=O)N2 (stereo unspecified) | i
SMILES | Algae TAG accum
CCN(CC)C(=O)c1ccc(NC(=O)c2cncc(Br)c2)cc1 | i
CC(C)N1CCN(c2nc3ncnc(N)c3[nH]2)CC1 | i
Fc1cccc(CN2CCCCC2c2cccnc2)c1 (stereo unspecified) | i
COc1ccccc1CNCCc1ccc(OC)c(OC)c1 | i
CCc1ccc(CN2CCN(C(C)C)CC2)cc1 | i
CCC1(CC(=O)c2ccccc2)C(=O)NC(=O)NC1=O | i
c1ccc(CN2CCN(c3ccccc3)CC2)cc1 | i
O=[N+]([O-])c1ccc(CN2CCN(c3ccc(Cl)cc3)CC2)cc1 | i
CC(C)(N)Cc1cc2ccccc2[nH]1 | i
COc1ccc(CN2CCN(c3cccc(Cl)c3)CC2)cc1O | i
Clc1cccc(N2CCN(Cc3ccccc3Cl)CC2)c1 | i
CC1CN(C)CCC1(O)c1ccccc1 (stereo unspecified) | i
O=[N+]([O-])c1ccc(CN2CCN(Cc3ccccc3)CC2)cc1 | +
O=[N+]([O-])c1ccc(CN2CCN(Cc3ccccc3F)CC2)cc1 | +
CCC(=O)c1c(O)n(C)c(=O)n(C)c1=O | i
COc1ccc(-n2c(/C=C/c3ccc(N(C)C)cc3)nc3ccccc3c2=O)cc1 | i
Fc1ccc(CN2CCN(c3ccccc3)CC2)cc1 | i
Cc1ccccc1N1CCN(Cc2ccc(N(C)C)cc2)CC1 | i
Cc1ccc(CN2CCN(c3ccc(F)cc3)CC2)cc1 | +
CN(C(=O)Oc1ccccc1[N+](=O)[O-])c1ccccc1 | i

Screening data (PubChem)
